Measurements as given in the supplement of paper PMC10646978.
± gives the standard deviation.

Legend:
Details in all cases: modulator concentration 10 µM
[1] = tested on: RAW-Dual (murine macrophage reporter line); test: NF-kB reporter (SEAP) activity fold change vs agonist alone; higher = enhanced NF-kB activity
How it was run: (§1)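 RAW-Dual murine macrophage reporter cells were plated at 50 000 per well in 384-well plates, pin-transferred compound to 10 μM final, and pre-incubated for 1 hour at 37 °C before a PRR agonist was added and the cells incubated overnight. NF-κB activity was read from supernatant SEAP with QUANTI-Blue at 620 nm absorbance, and IRF activity from Lucia luciferase with QUANTI-Luc by luminescence. Each signal was expressed as fold change by dividing by the mean agonist-only control on the same plate. Two replicate plates were averaged, with errors obtained by propagation.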

[2] = tested on: RAW-Dual (murine macrophage reporter line); test: IRF reporter (Lucia luciferase) activity fold change vs agonist alone; higher = enhanced IRF activity
How it was run: as §1

[3] = tested on: RAW-Dual (murine macrophage reporter line); test: viability score (confluency relative to resting cells, overnight) (fraction); higher = more viable, active = viable (0.7 or more)
How it was run: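 Overnight exposure to 10 μM final compound was carried out on RAW-Dual macrophages in 384-well plates. IncuCyte software generated two confluency masks over all wells imaged with IncuCyte. The viability score gives confluency in relation to resting cells. A compound met the cutoff if each mask exceeded 70% of resting cells.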

[4] = agonist: CpG ODN 1826 0.5 ug/mL

SMILES	NF-kB reporter [1, 4]	NF-kB reporter ([1]; agonist: LPS 0.1 ug/mL)	NF-kB reporter ([1]; agonist: MPLA […])	IRF reporter ([2]; agonist: 3'3'-cGAMP 10 ug/mL)	IRF reporter ([2]; agonist: LPS 0.1 ug/mL)	IRF reporter ([2]; agonist: MPLA […])	viability score [3]
CS(=O)(=O)N(CC(=O)NCCSCc1cccc(Cl)c1)c1ccc(Cl)cc1	0.893 ± 0.093	0.962 ± 0.079	0.964 ± 0.044	0.904 ± 0.13	1.07 ± 0.062	0.902 ± 0.081	1 (active)
CCC(C(=O)NCc1ccnc(-c2ccncc2)c1)c1ccccc1 (centres undefined)	1.27 ± 0.09	1.1 ± 0.084	1.12 ± 0.03	0.574 ± 0.029	0.654 ± 0.086	0.545 ± 0.12	0.994 (active)
C[N+]1(C)CCC(OC(=O)C(O)(c2ccccc2)C2CCCC2)C1 (centres undefined) [Prestw-746]	0.923 ± 0.061	0.998 ± 0.066	0.943 ± 0.062	0.949 ± 0.031	1.24 ± 0.16	1.13 ± 0.17	1.01 (active)
O=C1Cc2cc(NC(=O)c3ccc(OC(F)(F)F)cc3)ccc2N1	1.19 ± 0.083	0.929 ± 0.076	0.998 ± 0.068	0.643 ± 0.034	0.959 ± 0.059	0.99 ± 0.13	1 (active)
c1cnn(-c2ccc(N=Nc3ccc(-n4cccn4)cc3)cc2)c1	0.939 ± 0.087	1.05 ± 0.083	0.966 ± 0.082	0.814 ± 0.037	1.09 ± 0.1	1.02 ± 0.12	0.996 (active)
CN1C(=O)C(=NNC(=O)c2ccccc2Cl)c2cc(Br)cc(Br)c21	1.13 ± 0.091	0.997 ± 0.081	1.03 ± 0.057	0.897 ± 0.15	1.12 ± 0.078	1.01 ± 0.32	1 (active)
c1ccc(CN2CCN(c3cc(-c4cccnc4)n[nH]3)CC2)cc1	0.805 ± 0.043	1.06 ± 0.096	1.21 ± 0.092	1.09 ± 0.051	1.37 ± 0.31	1.56 ± 0.59	0.98 (active)
O=C1C2C3C=CC(C4CC34)C2C(=O)N1N=Cc1ccc(-c2ccc(Cl)cc2)o1 (centres undefined)	1.01 ± 0.14	1.04 ± 0.074	0.924 ± 0.068	0.968 ± 0.034	1.56 ± 0.26	1.15 ± 0.1	1.01 (active)
Cc1ccc(S(=O)(=O)Nc2c3ccccc3c(O)c3c4c(oc23)CC(C)(C)CC4=O)cc1	0.938 ± 0.075	1.04 ± 0.067	0.935 ± 0.058	0.842 ± 0.05	1.29 ± 0.14	1.02 ± 0.16	1.01 (active)
CN1CCN(CCC=C2c3ccccc3Sc3ccc(S(=O)(=O)N(C)C)cc32)CC1	0.935 ± 0.071	1.04 ± 0.12	1.01 ± 0.051	0.856 ± 0.057	0.978 ± 0.078	0.872 ± 0.076	0.991 (active)
CCC(=O)Nc1ccc(S(=O)(=O)N2CCSC(c3ccccc3C)CC2)c(C)c1 (centres undefined)	0.688 ± 0.045	0.88 ± 0.11	0.937 ± 0.087	0.412 ± 0.018	0.996 ± 0.085	0.988 ± 0.17	0.994 (active)
Cc1nnc(NC(=O)c2ccccc2C(=O)O)s1	0.982 ± 0.13	0.969 ± 0.063	0.983 ± 0.051	1.11 ± 0.28	1.01 ± 0.055	1.04 ± 0.085	0.998 (active)
CC(C)(C)C(=O)OCOP(=O)(COCCn1cnc2c(N)ncnc21)OCOC(=O)C(C)(C)C	1.69 ± 0.25	1.36 ± 0.11	1.65 ± 0.1	1.81 ± 0.096	5.89 ± 0.5	3.2 ± 0.43	0.788 (active)
CCc1ccc(Cc2ccc3c(c2)[C@]2(OC3)O[C@H](CO)[C@@H](O)[C@H](O)[C@H]2O)cc1.O	1.04 ± 0.29	1.08 ± 0.054	1.07 ± 0.094	0.883 ± 0.033	1.04 ± 0.12	1.16 ± 0.26	0.987 (active)
Oc1c2c(nc3cc(-c4ccc(Cl)cc4)nn13)CCS2	1.1 ± 0.09	0.945 ± 0.12	0.973 ± 0.031	0.976 ± 0.038	0.967 ± 0.047	1.11 ± 0.14	0.998 (active)
CCOC(=O)c1ncn2c1CN(C)C(=O)c1cc(F)ccc1-2	1.26 ± 0.22	1.03 ± 0.28	0.975 ± 0.058	0.912 ± 0.029	1.2 ± 0.27	1.16 ± 0.088	0.995 (active)
Cc1cc(C(=O)Nc2ccc(-n3nnn(C)c3=O)cc2)c(C)o1	1.01 ± 0.077	1.05 ± 0.083	0.809 ± 0.041	0.985 ± 0.064	1.25 ± 0.076	1.28 ± 0.17	1.01 (active)
COC(=O)c1cc(OC)c(=O)c2c(OC)c(OC)ccc2c1	1.08 ± 0.33	0.981 ± 0.059	0.931 ± 0.1	0.743 ± 0.03	1.02 ± 0.22	0.884 ± 0.088	0.984 (active)
Cc1oncc1C(=O)Nc1ccc(C(F)(F)F)cc1	2.06 ± 0.4	1.1 ± 0.16	1.09 ± 0.071	1.31 ± 0.045	1.12 ± 0.29	2.03 ± 0.2	0.357 (inactive)
COc1ccccc1OCC(O)COC(N)=O (centres undefined)	1.56 ± 0.26	1.28 ± 0.17	0.938 ± 0.058	0.93 ± 0.041	1.49 ± 0.15	1.21 ± 0.12	0.985 (active)
Cc1nc[nH]c1CN1CCc2c(c3ccccc3n2C)C1=O.Cl	1.13 ± 0.28	1.08 ± 0.12	0.903 ± 0.08	0.903 ± 0.041	1.31 ± 0.2	1.12 ± 0.11	1 (active)
O=C1CCC(=O)N1C1CC2CCC(C1)N2C(=O)c1cnccn1 (centres undefined)	0.892 ± 0.056	0.903 ± 0.081	1.06 ± 0.057	1.03 ± 0.053	1.22 ± 0.19	1.31 ± 0.41	0.954 (active)
CC1=C(C(=O)Nc2cccc(C)n2)C(c2ccsc2)C2=C(CC(C)(C)CC2=O)N1 (centres undefined)	1.04 ± 0.16	1.02 ± 0.057	0.996 ± 0.059	0.954 ± 0.04	1.2 ± 0.086	0.979 ± 0.12	1.01 (active)
Cc1cccc(C(=O)N2N=C(c3ccccc3)CC2(O)C(F)(F)F)c1 (centres undefined)	1.29 ± 0.1	1.13 ± 0.062	1.46 ± 0.087	1.58 ± 0.049	3.2 ± 0.32	1.79 ± 0.12	0.254 (inactive)
CNC(=O)C(=O)Nc1cc(Cl)ccc1C	1.07 ± 0.18	1 ± 0.078	0.912 ± 0.08	1.01 ± 0.042	1.25 ± 0.15	1.3 ± 0.19	1 (active)
O=C(NC1CCN(CCCCC2(C(=O)NCC(F)(F)F)c3ccccc3-c3ccccc32)CC1)c1ccccc1-c1ccc(C(F)(F)F)cc1	0.881 ± 0.043	0.952 ± 0.12	1.08 ± 0.062	0.983 ± 0.045	1.46 ± 0.33	1.44 ± 0.53	0.968 (active)
COc1cccc(CCc2ccccc2OCC(CN(C)C)OC(=O)CCC(=O)O)c1.Cl (centres undefined)	0.428 ± 0.063	0.948 ± 0.3	0.925 ± 0.057	0.512 ± 0.018	1.25 ± 0.31	0.984 ± 0.19	0.995 (active)
